What all share (assay): DAPPL (digital affinity profiling via proximity ligation, sequencing); 10 mM Tris-HCl pH 7.5, 50 mM NaCl, 1 mM DTT, 4% glycerol, room temperature, 30 min; GST-TFs on glutathione beads, 16-mer random dsDNA library, 0.1% formaldehyde crosslink after washing; high values mean tight binding
In one test the target is T1, FLI1 (Homo sapiens, UniProt Q01543 1-452).
T1 sequence: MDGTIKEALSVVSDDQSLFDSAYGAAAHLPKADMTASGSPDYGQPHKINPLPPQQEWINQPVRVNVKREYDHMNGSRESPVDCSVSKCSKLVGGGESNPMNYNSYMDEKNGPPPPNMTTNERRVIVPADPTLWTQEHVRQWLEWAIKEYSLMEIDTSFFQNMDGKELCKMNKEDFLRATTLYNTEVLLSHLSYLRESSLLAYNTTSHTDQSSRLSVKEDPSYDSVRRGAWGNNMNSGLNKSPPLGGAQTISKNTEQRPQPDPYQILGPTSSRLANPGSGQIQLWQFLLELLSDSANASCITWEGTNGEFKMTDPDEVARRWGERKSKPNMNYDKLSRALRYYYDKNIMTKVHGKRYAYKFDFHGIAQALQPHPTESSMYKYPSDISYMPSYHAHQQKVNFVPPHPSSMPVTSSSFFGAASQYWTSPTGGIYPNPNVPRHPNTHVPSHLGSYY
The settings on record: protein: recombinant; tags: N-terminal GST; dsDNA, one strand shown. Summed up: (§1)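 In yeast, human transcription factors were expressed with a GST fusion, then pulled down on glutathione beads and given DNA barcodes. Pooled with a tag-only sample, they were exposed to 200 nmole of a 16-mer random double-stranded DNA library (Tris/NaCl/DTT/glycerol buffer, room temperature, 30 min), washed, crosslinked with 0.1% formaldehyde, proximity-ligated using BsaI/T4 ligase for 1 h at 37 °C, PCR-amplified and read on an Illumina NextSeq500. Each hexamer's frequency of reads for a factor, divided by the matching frequency for the tag-only sample, gives the binding signal.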

A further test deals with T2, ELK1 (Homo sapiens, UniProt P19419 1-428).
T2 sequence: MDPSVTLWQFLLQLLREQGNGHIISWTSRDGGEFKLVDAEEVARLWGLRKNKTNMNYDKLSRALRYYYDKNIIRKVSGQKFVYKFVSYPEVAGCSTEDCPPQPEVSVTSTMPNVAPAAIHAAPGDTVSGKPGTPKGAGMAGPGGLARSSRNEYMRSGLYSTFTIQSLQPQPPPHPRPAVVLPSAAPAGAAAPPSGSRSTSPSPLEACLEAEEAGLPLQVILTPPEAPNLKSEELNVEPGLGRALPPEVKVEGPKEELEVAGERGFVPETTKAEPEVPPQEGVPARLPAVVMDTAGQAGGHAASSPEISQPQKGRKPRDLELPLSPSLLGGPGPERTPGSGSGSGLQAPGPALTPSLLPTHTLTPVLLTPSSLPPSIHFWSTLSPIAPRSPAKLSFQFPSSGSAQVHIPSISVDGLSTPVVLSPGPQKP
The settings on record: protein: recombinant; tags: N-terminal GST; dsDNA, one strand shown. Summed up: as §1

Another test has as its target T3, GABPA (Homo sapiens, UniProt Q06546 1-454).
T3 sequence: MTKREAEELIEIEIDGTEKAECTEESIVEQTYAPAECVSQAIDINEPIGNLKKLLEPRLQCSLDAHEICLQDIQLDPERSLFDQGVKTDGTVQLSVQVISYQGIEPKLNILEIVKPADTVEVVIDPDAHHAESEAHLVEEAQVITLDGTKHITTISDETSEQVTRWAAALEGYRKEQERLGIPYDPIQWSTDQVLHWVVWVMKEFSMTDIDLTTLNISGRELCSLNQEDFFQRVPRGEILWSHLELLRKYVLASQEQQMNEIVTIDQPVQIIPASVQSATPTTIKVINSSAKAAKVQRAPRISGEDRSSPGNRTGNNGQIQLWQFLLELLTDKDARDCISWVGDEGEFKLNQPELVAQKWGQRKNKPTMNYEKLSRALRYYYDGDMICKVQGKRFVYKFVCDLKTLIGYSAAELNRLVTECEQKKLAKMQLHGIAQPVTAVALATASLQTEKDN
The following applies: protein: recombinant; tags: N-terminal GST; dsDNA, one strand shown. A digest of the protocol: as §1

The next test concerns the target T4, ERG (Homo sapiens, UniProt P11308 1-479).
T4 sequence: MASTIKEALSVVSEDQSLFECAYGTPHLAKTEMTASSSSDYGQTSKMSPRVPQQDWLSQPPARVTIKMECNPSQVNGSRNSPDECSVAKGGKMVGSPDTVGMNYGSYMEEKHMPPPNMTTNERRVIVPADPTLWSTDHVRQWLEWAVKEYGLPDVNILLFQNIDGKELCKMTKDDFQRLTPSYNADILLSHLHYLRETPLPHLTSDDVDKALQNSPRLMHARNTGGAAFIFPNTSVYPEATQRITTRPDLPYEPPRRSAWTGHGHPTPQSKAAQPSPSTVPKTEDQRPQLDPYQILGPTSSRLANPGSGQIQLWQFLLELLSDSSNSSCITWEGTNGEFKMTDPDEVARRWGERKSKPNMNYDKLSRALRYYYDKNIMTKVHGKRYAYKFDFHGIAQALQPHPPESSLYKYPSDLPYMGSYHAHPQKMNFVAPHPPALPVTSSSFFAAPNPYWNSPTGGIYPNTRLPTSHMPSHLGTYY
The settings on record: protein: recombinant; tags: N-terminal GST; dsDNA, one strand shown. A digest of the protocol:
as §1

For another test, the target named is ELF1 (Homo sapiens, UniProt P32519 1-619). The following applies: protein: recombinant; tags: N-terminal GST; dsDNA, one strand shown. Summed up: as §1
The next test concerns the target T5, EHF (Homo sapiens, UniProt Q9NZC4 1-300).
T5 sequence: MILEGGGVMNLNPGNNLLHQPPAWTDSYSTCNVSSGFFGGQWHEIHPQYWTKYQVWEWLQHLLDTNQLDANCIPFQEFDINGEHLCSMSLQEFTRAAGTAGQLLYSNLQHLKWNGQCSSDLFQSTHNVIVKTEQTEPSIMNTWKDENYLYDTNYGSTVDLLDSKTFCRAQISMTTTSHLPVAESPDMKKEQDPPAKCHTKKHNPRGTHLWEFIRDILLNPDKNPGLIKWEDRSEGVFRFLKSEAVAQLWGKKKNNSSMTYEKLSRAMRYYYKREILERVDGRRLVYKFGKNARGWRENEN
The following applies: protein: recombinant; tags: N-terminal GST; dsDNA, one strand shown. Summed up: as §1

The next test deals with SPI1 (Homo sapiens, UniProt P17947 1-270). The settings on record: protein: recombinant; tags: N-terminal GST; dsDNA, one strand shown. Summed up:
as §1

In another test the target is SPIB (Homo sapiens, UniProt Q01892 1-262). The settings on record: protein: recombinant; tags: N-terminal GST; dsDNA, one strand shown. A digest of the protocol: as §1
The target of the next test is T6, ELK3 (Homo sapiens, UniProt P41970 1-407).
T6 sequence: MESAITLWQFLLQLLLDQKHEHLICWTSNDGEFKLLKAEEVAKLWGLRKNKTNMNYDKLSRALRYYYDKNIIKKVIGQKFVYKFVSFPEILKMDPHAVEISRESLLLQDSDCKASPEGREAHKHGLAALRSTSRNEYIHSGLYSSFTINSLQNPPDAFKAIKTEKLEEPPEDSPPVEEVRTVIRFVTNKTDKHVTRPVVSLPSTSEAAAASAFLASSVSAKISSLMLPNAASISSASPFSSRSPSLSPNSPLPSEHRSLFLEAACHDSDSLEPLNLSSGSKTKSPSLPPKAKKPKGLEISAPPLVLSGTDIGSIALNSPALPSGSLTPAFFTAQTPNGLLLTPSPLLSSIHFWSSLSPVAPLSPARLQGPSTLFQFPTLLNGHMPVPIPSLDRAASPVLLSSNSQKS
The following applies: protein: recombinant; tags: N-terminal GST; dsDNA, one strand shown. A digest of the protocol: as §1

The next test addresses T7, FEV (Homo sapiens, UniProt Q99581 1-238).
T7 sequence: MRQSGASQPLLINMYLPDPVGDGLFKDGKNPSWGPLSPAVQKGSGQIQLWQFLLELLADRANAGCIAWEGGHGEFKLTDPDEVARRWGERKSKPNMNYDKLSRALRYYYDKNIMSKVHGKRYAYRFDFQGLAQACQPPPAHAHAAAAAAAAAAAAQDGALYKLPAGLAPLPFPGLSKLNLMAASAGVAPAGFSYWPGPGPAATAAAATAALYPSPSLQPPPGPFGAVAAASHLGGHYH
The settings on record: protein: recombinant; tags: N-terminal GST; dsDNA, one strand shown. A digest of the protocol: as §1

The target in the next test is ETV5 (Homo sapiens, UniProt P41161 1-510). The settings on record: protein: recombinant; tags: N-terminal GST; dsDNA, one strand shown. Summed up:
as §1

The target of the next test is HSF1 (Homo sapiens, UniProt Q00613 1-529). The following applies: protein: recombinant; tags: N-terminal GST; chain copies: 3; dsDNA, one strand shown. A digest of the protocol:
as §1

The target of a further test is T8, SPIC (Homo sapiens, UniProt Q8N5J4 1-248).
T8 sequence: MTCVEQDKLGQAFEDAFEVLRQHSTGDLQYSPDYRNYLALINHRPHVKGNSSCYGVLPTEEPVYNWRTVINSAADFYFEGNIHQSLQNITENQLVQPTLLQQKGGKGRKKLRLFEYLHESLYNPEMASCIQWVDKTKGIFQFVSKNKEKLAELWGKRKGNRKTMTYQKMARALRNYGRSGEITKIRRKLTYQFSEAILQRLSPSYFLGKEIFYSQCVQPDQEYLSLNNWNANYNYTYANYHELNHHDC
The settings on record: protein: recombinant; tags: N-terminal GST; dsDNA, one strand shown. A digest of the protocol:
as §1

The next test deals with ELF4 (Homo sapiens, UniProt Q99607 1-663). The settings on record: protein: recombinant; tags: N-terminal GST; dsDNA, one strand shown. Summed up:
as §1

Another test deals with T9, ELK4 (Homo sapiens, UniProt P28324-2 1-405).
T9 sequence: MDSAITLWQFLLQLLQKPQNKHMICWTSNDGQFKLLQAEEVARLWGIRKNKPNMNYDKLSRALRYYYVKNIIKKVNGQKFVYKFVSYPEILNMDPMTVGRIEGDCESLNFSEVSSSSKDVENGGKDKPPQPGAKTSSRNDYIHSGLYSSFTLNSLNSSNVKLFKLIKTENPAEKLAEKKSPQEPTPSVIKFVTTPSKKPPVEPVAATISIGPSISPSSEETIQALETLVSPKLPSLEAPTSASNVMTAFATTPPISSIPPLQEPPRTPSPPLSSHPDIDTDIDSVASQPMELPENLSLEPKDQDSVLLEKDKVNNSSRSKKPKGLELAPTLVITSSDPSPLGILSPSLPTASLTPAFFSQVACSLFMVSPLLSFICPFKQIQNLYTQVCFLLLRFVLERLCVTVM
The settings on record: protein: recombinant; tags: N-terminal GST; dsDNA, one strand shown. Summed up:
as §1

A further test has as its target T10, ETV2 (Homo sapiens, UniProt O00321 1-342).
T10 sequence: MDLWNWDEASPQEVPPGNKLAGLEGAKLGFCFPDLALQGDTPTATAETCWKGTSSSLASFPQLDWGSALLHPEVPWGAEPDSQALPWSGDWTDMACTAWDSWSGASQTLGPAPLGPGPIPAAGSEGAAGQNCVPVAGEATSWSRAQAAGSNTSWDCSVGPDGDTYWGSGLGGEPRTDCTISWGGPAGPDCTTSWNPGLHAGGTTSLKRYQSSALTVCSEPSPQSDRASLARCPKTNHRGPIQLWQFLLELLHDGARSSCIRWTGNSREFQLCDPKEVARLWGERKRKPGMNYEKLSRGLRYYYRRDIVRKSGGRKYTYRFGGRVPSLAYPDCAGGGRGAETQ
The settings on record: protein: recombinant; tags: N-terminal GST; dsDNA, one strand shown. A digest of the protocol: as §1

The target of the next test is T11, ELF3 (Homo sapiens, UniProt P78545 1-371).
T11 sequence: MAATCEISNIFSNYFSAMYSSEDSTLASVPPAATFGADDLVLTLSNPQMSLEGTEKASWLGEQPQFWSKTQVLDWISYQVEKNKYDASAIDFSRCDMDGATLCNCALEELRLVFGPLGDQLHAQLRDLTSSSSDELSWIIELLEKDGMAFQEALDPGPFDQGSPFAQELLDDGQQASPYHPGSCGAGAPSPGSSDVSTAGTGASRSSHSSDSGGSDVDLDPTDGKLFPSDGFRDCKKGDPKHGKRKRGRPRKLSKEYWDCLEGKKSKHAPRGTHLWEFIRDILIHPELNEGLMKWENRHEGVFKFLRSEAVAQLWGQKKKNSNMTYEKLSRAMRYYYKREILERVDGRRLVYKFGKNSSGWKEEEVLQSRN
The settings on record: protein: recombinant; tags: N-terminal GST; dsDNA, one strand shown. Summed up:
as §1

Another test has as its target CRX (Homo sapiens, UniProt O43186 1-299). The following applies: protein: recombinant; tags: N-terminal GST; dsDNA, one strand shown. Summed up: as §1
For another test, the target named is ETV1 (Homo sapiens, UniProt P50549 1-477). The following applies: protein: recombinant; tags: N-terminal GST; dsDNA, one strand shown. A digest of the protocol:
as §1

ELF4, sequence (Q99607 whole entry): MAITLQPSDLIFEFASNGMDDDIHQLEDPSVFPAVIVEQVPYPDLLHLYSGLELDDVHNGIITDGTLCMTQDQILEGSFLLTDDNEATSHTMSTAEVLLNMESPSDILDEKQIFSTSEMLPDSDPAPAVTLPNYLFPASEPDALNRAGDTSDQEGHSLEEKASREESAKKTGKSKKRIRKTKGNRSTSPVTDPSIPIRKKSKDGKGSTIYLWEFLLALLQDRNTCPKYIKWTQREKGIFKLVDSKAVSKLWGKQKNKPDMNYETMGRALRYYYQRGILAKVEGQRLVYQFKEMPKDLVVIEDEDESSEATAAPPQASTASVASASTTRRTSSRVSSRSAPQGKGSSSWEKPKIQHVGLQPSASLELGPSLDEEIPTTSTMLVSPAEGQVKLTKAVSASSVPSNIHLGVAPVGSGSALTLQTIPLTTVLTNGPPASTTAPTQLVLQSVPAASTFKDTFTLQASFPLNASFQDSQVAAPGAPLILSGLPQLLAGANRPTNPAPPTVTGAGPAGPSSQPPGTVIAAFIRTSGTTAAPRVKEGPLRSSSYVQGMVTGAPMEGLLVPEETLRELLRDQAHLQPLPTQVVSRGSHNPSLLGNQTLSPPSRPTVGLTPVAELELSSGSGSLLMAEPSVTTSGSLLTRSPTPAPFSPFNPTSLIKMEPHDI
ETV1, sequence (P50549 whole entry): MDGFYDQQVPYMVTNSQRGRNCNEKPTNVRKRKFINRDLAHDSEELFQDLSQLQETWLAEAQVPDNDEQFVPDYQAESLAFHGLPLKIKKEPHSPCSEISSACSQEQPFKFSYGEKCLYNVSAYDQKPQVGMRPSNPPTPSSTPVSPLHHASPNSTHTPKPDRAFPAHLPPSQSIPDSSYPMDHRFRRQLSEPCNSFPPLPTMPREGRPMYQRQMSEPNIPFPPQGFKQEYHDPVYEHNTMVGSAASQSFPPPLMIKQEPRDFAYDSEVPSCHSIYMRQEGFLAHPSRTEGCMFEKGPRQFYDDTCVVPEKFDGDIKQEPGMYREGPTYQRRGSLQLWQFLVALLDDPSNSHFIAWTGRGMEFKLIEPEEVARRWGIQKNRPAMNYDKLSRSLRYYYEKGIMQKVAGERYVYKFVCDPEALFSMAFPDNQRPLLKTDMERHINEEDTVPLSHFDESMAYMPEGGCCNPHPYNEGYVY
ELF1, sequence (P32519 whole entry): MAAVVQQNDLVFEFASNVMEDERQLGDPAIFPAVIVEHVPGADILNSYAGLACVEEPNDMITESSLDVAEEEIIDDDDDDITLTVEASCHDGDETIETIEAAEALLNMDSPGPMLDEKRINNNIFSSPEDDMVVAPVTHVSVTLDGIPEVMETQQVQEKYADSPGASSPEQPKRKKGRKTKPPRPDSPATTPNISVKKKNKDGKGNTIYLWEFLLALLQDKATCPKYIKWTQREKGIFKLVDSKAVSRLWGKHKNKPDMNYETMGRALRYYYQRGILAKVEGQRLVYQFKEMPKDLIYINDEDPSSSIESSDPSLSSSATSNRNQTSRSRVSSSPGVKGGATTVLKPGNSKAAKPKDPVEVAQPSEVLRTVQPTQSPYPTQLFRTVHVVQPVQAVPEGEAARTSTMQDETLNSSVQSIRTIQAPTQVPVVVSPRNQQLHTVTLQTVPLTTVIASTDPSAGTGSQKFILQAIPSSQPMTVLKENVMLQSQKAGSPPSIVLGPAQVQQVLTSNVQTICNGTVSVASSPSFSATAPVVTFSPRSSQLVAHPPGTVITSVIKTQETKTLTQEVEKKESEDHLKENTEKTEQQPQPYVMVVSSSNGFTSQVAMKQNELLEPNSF
ETV5, sequence (P41161 whole entry): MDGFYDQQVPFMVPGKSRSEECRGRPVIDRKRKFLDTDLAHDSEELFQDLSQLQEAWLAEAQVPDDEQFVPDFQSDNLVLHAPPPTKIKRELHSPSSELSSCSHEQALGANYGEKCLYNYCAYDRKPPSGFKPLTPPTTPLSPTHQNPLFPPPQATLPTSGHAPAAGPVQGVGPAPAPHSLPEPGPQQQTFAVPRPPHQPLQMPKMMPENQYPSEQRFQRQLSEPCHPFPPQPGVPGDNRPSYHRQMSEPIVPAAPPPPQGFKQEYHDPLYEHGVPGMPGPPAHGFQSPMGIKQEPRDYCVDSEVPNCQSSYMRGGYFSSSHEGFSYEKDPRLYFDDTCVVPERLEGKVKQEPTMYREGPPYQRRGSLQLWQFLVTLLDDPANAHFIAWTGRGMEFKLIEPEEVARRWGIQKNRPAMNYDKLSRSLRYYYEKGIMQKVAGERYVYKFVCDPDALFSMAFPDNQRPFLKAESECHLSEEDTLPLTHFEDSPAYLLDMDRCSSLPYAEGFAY
CRX, sequence (O43186 whole entry): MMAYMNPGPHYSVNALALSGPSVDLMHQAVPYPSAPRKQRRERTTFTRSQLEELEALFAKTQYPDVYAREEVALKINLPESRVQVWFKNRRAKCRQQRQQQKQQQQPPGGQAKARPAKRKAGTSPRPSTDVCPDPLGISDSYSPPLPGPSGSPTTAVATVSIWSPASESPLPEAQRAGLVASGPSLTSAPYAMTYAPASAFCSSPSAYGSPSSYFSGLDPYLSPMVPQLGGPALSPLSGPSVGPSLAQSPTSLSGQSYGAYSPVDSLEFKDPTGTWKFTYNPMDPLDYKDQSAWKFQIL
HSF1, sequence (Q00613 whole entry): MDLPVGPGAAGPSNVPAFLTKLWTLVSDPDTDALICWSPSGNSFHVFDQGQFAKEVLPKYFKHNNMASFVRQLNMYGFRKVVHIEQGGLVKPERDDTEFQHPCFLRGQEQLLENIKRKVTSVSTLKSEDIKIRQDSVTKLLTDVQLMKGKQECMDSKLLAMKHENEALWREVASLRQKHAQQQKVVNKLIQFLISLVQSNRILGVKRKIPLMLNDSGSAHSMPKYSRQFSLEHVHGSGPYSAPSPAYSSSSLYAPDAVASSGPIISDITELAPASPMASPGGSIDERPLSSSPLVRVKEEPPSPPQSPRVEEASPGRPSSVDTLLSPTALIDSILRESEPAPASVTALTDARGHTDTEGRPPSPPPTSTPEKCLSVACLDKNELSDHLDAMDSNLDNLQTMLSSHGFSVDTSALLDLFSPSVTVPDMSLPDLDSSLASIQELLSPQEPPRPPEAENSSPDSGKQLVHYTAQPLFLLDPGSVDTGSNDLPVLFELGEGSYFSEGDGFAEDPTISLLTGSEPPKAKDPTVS
SPIB, sequence (Q01892 whole entry): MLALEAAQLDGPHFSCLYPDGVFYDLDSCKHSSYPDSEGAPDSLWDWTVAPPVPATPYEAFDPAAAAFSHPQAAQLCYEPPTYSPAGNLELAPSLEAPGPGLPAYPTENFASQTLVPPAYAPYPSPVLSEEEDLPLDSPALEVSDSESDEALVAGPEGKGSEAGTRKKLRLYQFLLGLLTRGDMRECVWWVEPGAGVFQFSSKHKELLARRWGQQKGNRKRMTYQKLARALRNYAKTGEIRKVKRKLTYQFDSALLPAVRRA

As for ATACTC, the binding signal in the test with FLI1 is 1.29 fold enrichment (6-mer frequency, TF over GST control); in the test with ELK1 it was 1.32 fold enrichment (6-mer frequency, TF over GST control); with GABPA it was 1.48 fold enrichment (6-mer frequency, TF over GST control); with ERG it was 1.3 fold enrichment (6-mer frequency, TF over GST control); with ELF1, 1.38 fold enrichment (6-mer frequency, TF over GST control); with EHF, 1.33 fold enrichment (6-mer frequency, TF over GST control). Also, the binding signal with SPI1 is 1.26 fold enrichment (6-mer frequency, TF over GST control); in the test with SPIB, 1.32 fold enrichment (6-mer frequency, TF over GST control); in the test with ELK3 it was 1.3 fold enrichment (6-mer frequency, TF over GST control); in the test with FEV it was 1.27 fold enrichment (6-mer frequency, TF over GST control); with ETV5, 1.22 fold enrichment (6-mer frequency, TF over GST control); in the test with HSF1, 1.41 fold enrichment (6-mer frequency, TF over GST control). For the same sequence, the binding signal in the test with SPIC was 1.42 fold enrichment (6-mer frequency, TF over GST control); with ELF4, 1.25 fold enrichment (6-mer frequency, TF over GST control); with ELK4 it was 1.23 fold enrichment (6-mer frequency, TF over GST control); with ETV2, 1.3 fold enrichment (6-mer frequency, TF over GST control); with ELF3, 1.23 fold enrichment (6-mer frequency, TF over GST control); with CRX, 1.37 fold enrichment (6-mer frequency, TF over GST control). For the same sequence, the binding signal with ETV1 is 1.28 fold enrichment (6-mer frequency, TF over GST control).

The record behind these values is publication PMC7862700, “An all-to-all approach to the identification of sequence-specific readers for epigenetic DNA modifications on cytosine”.
